Laboratory results reported in PubChem BioAssay (EPA / NIEHS).
Results filed as inconclusive are left out. The source made the active and inactive calls. The calls were made as follows, unless noted: active = hit-call score of the fitted dose curve at least 0.9, where 1 is the maximum; inactive = score below 0.9.

Tests used:
[1] = read-out: Human Leukocyte Antigen - DR isotype (HLADR), HLA-DRA (gene 3122); assay: BSK_3C_HLADR: BioMAP Diversity Plus: 3C Assay for Human Leukocyte Antigen - DR isotype (HLADR) Biomarker Activity (AID 2283019); settings: primary human endothelial cells (HUVEC); actives raise or lower the signal
How it was run: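 ELISA readout of surface HLA-DR on human umbilical vein endothelium, taken 24 h after chemical treatment. Gain- and loss-of-signal were both fitted relative to DMSO.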

[2] = read-out: Interleukin-8 (IL8), CXCL8 (gene 3576); assay: BSK_3C_IL8: BioMAP Diversity Plus: 3C Assay for Interleukin-8 (IL8) Biomarker Activity (AID 2283020); settings: primary human endothelial cells (HUVEC); actives raise or lower the signal
How it was run: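 Human vascular endothelial cells (umbilical vein) in the 3C system; IL-8 level detected by ELISA at 24 h post-dose, with DMSO as baseline.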

[3] = read-out: Monokine induced gamma interferon (MIG), CXCL9 (gene 4283); assay: BSK_3C_MIG: BioMAP Diversity Plus: 3C Assay for Monokine induced gamma interferon (MIG) Biomarker Activity (AID 2283021); settings: primary human endothelial cells (HUVEC); actives raise or lower the signal;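 as to AC50: MIG protein level measured by immunoassay in the treated endothelial cultures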
How it was run: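 After 24 h of treatment, human umbilical vein endothelial cultures (3C system) had their MIG biomarker level determined by ELISA, with DMSO serving as negative control.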

[4] = molecular target: human Vitamin D Receptor (VDR), VDR (gene 7421) (UniProt P11473); assay: ATG_VDR_TRANS: Attagene TRANS-FACTORIAL HepG2 Assay for human Vitamin D Receptor (VDR) (AID 2283022; active = hit-call score of the fitted dose curve at least 0.9, where 1 is the maximum)
How it was run: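 Steps: transfect HepG2 with GAL4-UAS-driven reporter constructs; dose compounds 24 h; isolate RNA, reverse-transcribe, PCR-amplify with 6-FAM-labelled primer extension and HpaI digestion; quantify fragments by capillary electrophoresis relative to DMSO.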

[5] = BSK_3C_SRB: Viability Assessment in the BioMAP Diversity Plus: 3C Assay (AID 2283023); settings: primary human endothelial cells (HUVEC);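 also: fitted both ways against DMSO so a hit may be signal rise or drop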
How it was run: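 Absorbance at 560 nm of sulforhodamine B-stained (0.1%) total protein served as a cytotoxicity readout in human umbilical vein endothelial cells, 24 h after chemical treatment. Signal was fitted bidirectionally relative to DMSO.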

[6] = read-out: Matrix Metallopeptidase 1 (MMP1), MMP1 (gene 4312); assay: BSK_BE3C_MMP1: BioMAP Diversity Plus: BE3C Assay for Matrix Metallopeptidase 1 (MMP1) Biomarker Activity (AID 2283024); settings: primary human bronchial epithelial cells; actives raise or lower the signal
How it was run: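 Dose cells, wait 24 h, run MMP1 ELISA; cells are human bronchial epithelial primaries. Both increases and decreases relative to DMSO counted.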

[7] = BSK_3C_Vis: BioMAP Diversity Plus: 3C Assay for Morphology Visualization (AID 2283025); settings: primary human endothelial cells (HUVEC);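 also: fitted both ways so gain or loss versus DMSO counts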;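 as to AC50: light microscopy image of cell morphology used as background control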
How it was run: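 Endothelial cells from human umbilical vein were treated with test chemicals for 24 h and inspected by light microscopy for changes in cell conformation.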

[8] = read-out: Pselectin, SELP (gene 6403); assay: BSK_4H_Pselectin: BioMAP Diversity Plus: 4H Assay for Pselectin Biomarker Activity (AID 2283026); settings: primary human endothelial cells (HUVEC); actives raise or lower the signal
How it was run: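 Human vascular endothelium from umbilical vein; P-selectin measured by ELISA at 24 h post-dose, with cytotoxicity checked by sulforhodamine B total-protein staining in parallel cultures (0.1% SRB after 10% TCA fixation, read at 560 nm).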

[9] = BSK_4H_SRB: Viability Assessment in the BioMAP Diversity Plus: 4H Assay (AID 2283027); settings: primary human endothelial cells (HUVEC);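 also: cells exposed to compound for 24 h before staining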
How it was run: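 Human umbilical vein endothelial cells, 24 h after chemical dosing; total protein measured by 0.1% sulforhodamine B staining after 10% TCA fixation, read at 560 nm. Bidirectional fitting against DMSO.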

[10] = BSK_BE3C_SRB: Viability Assessment in the BioMAP Diversity Plus: BE3C Assay (AID 2283028); settings: primary human bronchial epithelial cells;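 as to AC50: fitted both ways so AC50 may mark signal gain or loss versus DMSO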
How it was run: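 Cells (human bronchial epithelial, primary) are treated with chemicals, and after 24 h the parallel cultures are fixed in 10% TCA. These are then stained with 0.1% SRB and read at 560 nm. Gain or loss of signal is fitted relative to DMSO.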

[11] = read-out: Thrombomodulin, THBD (gene 7056); assay: BSK_3C_Thrombomodulin: BioMAP Diversity Plus: 3C Assay for Thrombomodulin Biomarker Activity (AID 2283029); settings: primary human endothelial cells (HUVEC); actives raise or lower the signal
How it was run: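 Thrombomodulin ELISA, human primary HUVEC, 24 h post-dose; data fitted in both directions relative to DMSO.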

[12] = read-out: Vascular endothelial growth factor receptor 2 (Homo sapiens) (UniProt P35968); assay: BSK_4H_VEGFRII: BioMAP Diversity Plus: 4H Assay for Vascular endothelial growth factor receptor 2 (VEGFR2) Biomarker Activity (AID 2283031); settings: primary human endothelial cells (HUVEC); actives raise or lower the signal
How it was run: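 ELISA read-out of VEGFRII in primary human umbilical vein endothelium, taken 24 h after chemical treatment. Responses are expressed relative to DMSO, with bidirectional fitting.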

[13] = read-out: Human Leukocyte Antigen - DR isotype (HLADR), HLA-DRA (gene 3122); assay: BSK_BE3C_HLADR: BioMAP Diversity Plus: BE3C Assay for Human Leukocyte Antigen - DR isotype (HLADR) Biomarker Activity (AID 2283032); settings: primary human bronchial epithelial cells; actives raise or lower the signal
How it was run: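 Signal came from an ELISA for HLA-DR in human bronchial epithelial primary cells harvested 24 h after treatment; gain- and loss-of-signal fitting used DMSO controls as reference.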

[14] = read-out: Vascular cell adhesion molecule 1 (VCAM1), VCAM1 (gene 7412); assay: BSK_4H_VCAM1: BioMAP Diversity Plus: 4H Assay for Vascular cell adhesion molecule 1 (VCAM1) Biomarker Activity (AID 2283033); settings: primary human endothelial cells (HUVEC); actives raise or lower the signal
How it was run: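 Endpoint derived from bidirectional fitting against DMSO controls of VCAM-1 ELISA signal in umbilical vein endothelial cells sampled at 24 h following treatment.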

[15] = read-out: Interferon-gamma inducible Protein 10 (IP10), CXCL10 (gene 3627); assay: BSK_BE3C_IP10: BioMAP Diversity Plus: BE3C Assay for Interferon-gamma inducible Protein 10 (IP10) Biomarker Activity (AID 2283034); settings: primary human bronchial epithelial cells; actives raise or lower the signal
How it was run: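 Using primary human bronchial epithelial cultures, the assay captures IP-10 by ELISA one day (24 h) after exposure. Parallel SRB staining of total protein flags overt cytotoxicity. Fits run bidirectionally relative to DMSO.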

[16] = read-out: Monokine induced gamma interferon (MIG), CXCL9 (gene 4283); assay: BSK_BE3C_MIG: BioMAP Diversity Plus: BE3C Assay for Monokine induced gamma interferon (MIG) Biomarker Activity (AID 2283035); settings: primary human bronchial epithelial cells; actives raise or lower the signal
How it was run: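 Primary human bronchial epithelial cells treated for 24 h; MIG levels measured by ELISA, fitted bidirectionally versus DMSO. Parallel SRB total-protein staining assessed cytotoxicity.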

[17] = read-out: Transforming growth factor beta 1 (TGFb1), TGFB1 (gene 7040); assay: BSK_BE3C_TGFb1: BioMAP Diversity Plus: BE3C Assay for Transforming growth factor beta 1 (TGFb1) Biomarker Activity (AID 2283036); settings: primary human bronchial epithelial cells; actives raise or lower the signal
How it was run: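 In this human primary bronchial epithelial system, an ELISA quantified TGF-b1 one day after dosing. Endpoint changes in either direction were fitted relative to DMSO.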

[18] = read-out: Plasminogen activator inhibitor-1 (PAI1), SERPINE1 (gene 5054); assay: BSK_BE3C_PAI1: BioMAP Diversity Plus: BE3C Assay for Plasminogen activator inhibitor-1 (PAI1) Biomarker Activity (AID 2283037); settings: primary human bronchial epithelial cells; actives raise or lower the signal
How it was run: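 PAI-1 biomarker levels in treated human bronchial epithelial cells are determined by ELISA at 24 h. Both increases and decreases relative to DMSO are fitted.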

[19] = read-out: urokinase plasminogen activator (uPA), PLAU (gene 5328); assay: BSK_BE3C_uPA: BioMAP Diversity Plus: BE3C Assay for urokinase plasminogen activator (uPA) Biomarker Activity (AID 2283038); settings: primary human bronchial epithelial cells; actives raise or lower the signal
How it was run: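 Bronchial epithelial cells (human, primary); chemical 24 h; uPA by ELISA; bidirectional fit vs DMSO. SRB (0.1%, after 10% TCA fixation, 560 nm) in parallel cultures for cytotoxicity.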

[20] = read-out: Urokinase-type plasminogen activator receptor (uPAR), PLAUR (gene 5329); assay: BSK_4H_uPAR: BioMAP Diversity Plus: 4H Assay for Urokinase-type plasminogen activator receptor (uPAR) Biomarker Activity (AID 2283030); settings: primary human endothelial cells (HUVEC); actives raise or lower the signal
How it was run: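 Cell-surface uPAR ELISA signal, measured 24 h after dosing human umbilical vein endothelial cells, was analyzed with bidirectional fitting relative to DMSO. Parallel SRB staining of total protein tracked overt cytotoxicity.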

Measured: AC50

Sequence of human Vitamin D Receptor (VDR), VDR (gene 7421) (P11473 whole entry, looked up, the tested form may be a part): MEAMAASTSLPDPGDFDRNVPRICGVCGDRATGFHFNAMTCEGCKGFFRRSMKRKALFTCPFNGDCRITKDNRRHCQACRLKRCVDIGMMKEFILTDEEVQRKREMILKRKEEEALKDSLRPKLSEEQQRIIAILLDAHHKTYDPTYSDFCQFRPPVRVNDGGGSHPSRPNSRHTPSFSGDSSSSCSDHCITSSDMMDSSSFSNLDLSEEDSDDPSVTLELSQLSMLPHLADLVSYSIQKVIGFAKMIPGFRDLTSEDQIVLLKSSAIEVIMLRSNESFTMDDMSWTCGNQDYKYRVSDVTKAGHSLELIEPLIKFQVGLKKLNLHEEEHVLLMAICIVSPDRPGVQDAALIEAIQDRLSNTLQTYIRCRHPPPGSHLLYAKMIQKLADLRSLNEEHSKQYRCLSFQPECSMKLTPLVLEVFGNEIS

CCc1cccc(C)c1N(C(=O)CCl)C(C)COC (centres undefined)
inactive: [1] | [2] | [3] | [4] | [5] | [6] | [9] | [10] | [11] | [12] | [13] | [14] | [15] | [16] | [17] | [18] | [19]
active: [7] 39 µM | [8] 13.6 µM

CNc1cnn(-c2cccc(C(F)(F)F)c2)c(=O)c1Cl
inactive: [2] | [3] | [5] | [6] | [7] | [8] | [9] | [10] | [11] | [20] | [12] | [14] | [15] | [16] | [17] | [18] | [19]
active: [1] 3.97 µM | [13] 23.7 µM

COc1ccc(C(=CC(=O)N2CCOCC2)c2ccc(Cl)cc2)cc1OC
active: [1] 13.9 µM | [11] 3.36 µM
inactive: [2] | [3] | [4] | [5] | [6] | [7] | [8] | [10] | [12] | [13] | [14] | [15] | [16] | [17] | [18] | [19]

CC1=NNC(=O)N(/N=C/c2cccnc2)C1
inactive: [1] | [2] | [3] | [4] | [5] | [6] | [7] | [8] | [10] | [11] | [12] | [13] | [14] | [15] | [16] | [17] | [18] | [19]

CCCCN(CC)c1c([N+](=O)[O-])cc(C(F)(F)F)cc1[N+](=O)[O-]
inactive: [2] | [3] | [4] | [6] | [8] | [10] | [11] | [12] | [13] | [16] | [17] | [18] | [19]
active: [1] 20 µM | [5] 16.4 µM | [7] 39 µM | [14] 20 µM | [15] 29.9 µM

Cc1cc(C2CC2)nc(Nc2ccccc2)n1
active: [1] 15.2 µM | [5] 24.8 µM | [7] 37.5 µM | [11] 33.7 µM | [13] 5.17 µM
inactive: [2] | [3] | [4] | [6] | [8] | [9] | [10] | [12] | [14] | [15] | [16] | [17] | [18] | [19]

CC[C@H](C)[C@H]1O[C@]2(C=C[C@@H]1C)C[C@@H]1C[C@@H](C/C=C(\C)[C@@H](O[C@H]3C[C@H](OC)[C@@H](O[C@H]4C[C@H](OC)[C@@H](NC)[C@H](C)O4)[C@H](C)O3)[C@@H](C)/C=C/C=C3\CO[C@@H]4[C@H](O)C(C)=C[C@@H](C(=O)O1)[C@]34O)O2
active: [1] 3.38 µM | [2] 6.22 µM | [3] 9.14 µM | [5] 2.43 µM | [6] 11.9 µM | [7] 1.61 µM | [8] 1.77 µM | [10] 2.87 µM | [11] 1.88 µM | [20] 1.73 µM | [13] 3.98 µM | [14] 8.45 µM | [15] 7.15 µM | [16] 8.8 µM | [17] 9.47 µM | [18] 6.98 µM | [19] 10.9 µM
inactive: [4] | [12]

CCCSP(=O)(OCC)SCCC
inactive: [1] | [2] | [3] | [4] | [5] | [6] | [7] | [8] | [10] | [11] | [20] | [12] | [13] | [14] | [15] | [16] | [17] | [18] | [19]

CCOC(=O)COc1cc(-c2nn(C)c(OC(F)F)c2Cl)c(F)cc1Cl
inactive: [1] | [2] | [3] | [4] | [5] | [6] | [7] | [9] | [10] | [11] | [20] | [12] | [13] | [14] | [15] | [16] | [17] | [18] | [19]
active: [8] 6.73 µM

CCNc1nc(Cl)nc(NC(C)(C)C#N)n1
inactive: [1] | [2] | [3] | [5] | [6] | [7] | [8] | [10] | [11] | [12] | [13] | [14] | [15] | [16] | [17] | [18] | [19]

CCOP(=O)(NC(C)C)Oc1ccc(SC)c(C)c1 (centres undefined)
inactive: [1] | [2] | [3] | [5] | [6] | [7] | [8] | [9] | [10] | [11] | [12] | [13] | [14] | [15] | [16] | [17] | [18] | [19]

CCOC(=O)CC(SP(=O)(OC)OC)C(=O)OCC (centres undefined)
inactive: [1] | [2] | [3] | [5] | [6] | [7] | [8] | [10] | [11] | [20] | [12] | [13] | [14] | [15] | [16] | [17] | [18] | [19]

O=c1ccc(=O)[nH][nH]1
inactive: [1] | [2] | [3] | [5] | [6] | [7] | [8] | [10] | [11] | [12] | [13] | [14] | [15] | [16] | [17] | [18] | [19]
